{
  "source": "PubChem BioAssay (EPA / NIEHS)",
  "note": "Results filed as inconclusive are left out. Calls of active or inactive are those of the source. The calls were made as follows: active = hit-call score of the fitted dose curve at least 0.9, where 1 is the maximum; inconclusive = response in the unintended direction; inactive = score below 0.9.",
  "data": [
    {"assay": "CCTE_Mundy_HCI_iCellGluta_NOG_NeuronCount: CCTE's Neurite Outgrowth Assay in iCellGluta cells for Neuron Count, Mundy Lab (AID 2284340);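 also: cells fixed about 48 h after compound addition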", "protocol": "CCTE_Mundy_HCI_iCellGluta_NOG is a multiplexed, cell-based-readout assay that uses iCell GlutaNeurons from FUJIFILM Cellular Dynamics, Inc. (FCDI), human glutamatergic enriched neurons derived from induced pluripotent stem (iPS) cells, with measurements taken at 50.33 hours after chemical dosing in a microplate: 96-well plate.CCTE_Mundy_HCI_iCellGluta_NOG_NeuronCount is one of four components of the CCTE_Mundy_HCI_iCellGluta_NOG assay. It measures cell viability related to number of neurons using High Content Imaging of fluorescently labelled markers.Data from the assay component CCTE_Mundy_HCI_iCellGluta_NOG_NeuronCount was analyzed at the endpoint CCTE_Mundy_HCI_iCellGluta_NOG_NeuronCount in the positive analysis fitting direction relative to DMSO as the negative control and baseline of activity. Using a type of viability reporter, loss-of-signal activity can be used to understand developmental effects.\nExposure starts 2 hours post-plating by adding 10 ul of the working solution to 90 ul of media in the wells for a 1/10 dilution. Forty-eight hours after chemical treatment cells are fixed by direct addition of 100 ul of warm (37C) Dulbecco's phosphate buffered saline (DPBS) fixative solution containing 8% paraformaldehyde, 8% sucrose, and 0.1% of 3 mg/ml Hoechst 33342 into each well. Primary antibodies are prepared by dilution in Immunocytochemical Staining Buffer (ISB), 10X Dulbecco's PBS, 0.1% Saponin, 5% Bovine Serum Albumin, 0.5% NaN3 (Sodium Azide) and betaIII-tubulin (rabbit anti-betaIII-tubulin, 1:800) followed by Alexa Fluor-488 secondary (1:500) to label neuronal cell bodies and neurites. A Cellomics ArrayScan VTi HCS Reader is used for automated image acquisition and analysis of neurite outgrowth.", "values": [
      {"smiles": "C=CC1(C)OC(=O)N(c2cc(Cl)cc(Cl)c2)C1=O", "note": "(stereo unspecified)", "outcome": "inactive"},
      {"smiles": "CN(C)C(=S)SSC(=S)N(C)C", "AC50": "0.0675 µM (active)"},
      {"smiles": "CO/C=C(/C(=O)OC)c1ccccc1Oc1cc(Oc2ccccc2C#N)ncn1", "AC50": "66 µM (active)"},
      {"smiles": "COC(=O)N(OC)c1ccccc1COc1ccn(-c2ccc(Cl)cc2)n1", "AC50": "12.7 µM (active)"},
      {"smiles": "CC(C)(C)c1ccc(CSc2cnn(C(C)(C)C)c(=O)c2Cl)cc1", "AC50": "6.79 µM (active)"},
      {"smiles": "CCOC(=O)CC(SP(=S)(OC)OC)C(=O)OCC", "note": "(stereo unspecified)", "outcome": "inactive"},
      {"smiles": "COP(N)(=O)SC", "note": "(stereo unspecified)", "outcome": "inactive"},
      {"smiles": "C=CCC1=C(C)[C@@H](OC(=O)[C@@H]2[C@@H](C=C(C)C)C2(C)C)CC1=O", "outcome": "inactive"},
      {"smiles": "C=CCC1=C(C)C(OC(=O)C2C(C=C(C)C)C2(C)C)CC1=O", "note": "(stereo unspecified)", "outcome": "inactive"},
      {"smiles": "CCOc1cc(Oc2ccc(C(F)(F)F)cc2Cl)ccc1[N+](=O)[O-]", "AC50": "50 µM (active)"},
      {"smiles": "CCCCC(CC)COC(=O)c1ccccc1C(=O)OCC(CC)CCCC", "note": "(stereo unspecified)", "AC50": "18.8 µM (active)"},
      {"smiles": "CCCCNC(=O)n1c(NC(=O)OC)nc2ccccc21", "outcome": "inactive"},
      {"smiles": "Cc1ccc(-c2c(Cl)nc(C#N)n2S(=O)(=O)N(C)C)cc1", "AC50": "50 µM (active)"},
      {"smiles": "N#Cc1nn(-c2c(Cl)cc(C(F)(F)F)cc2Cl)c(N)c1S(=O)C(F)(F)F", "note": "(stereo unspecified)", "outcome": "inactive"},
      {"smiles": "COP(=S)(OC)Oc1nc(Cl)c(Cl)cc1Cl", "AC50": "23.1 µM (active)"},
      {"smiles": "CCCCOC(=O)c1ccccc1C(=O)OCCCC", "outcome": "inactive"}
    ]}
  ]
}
